Screening data as filed in PubChem BioAssay.
FBA Mtb inh – Mtb fructose-bisphosphate aldolase inhibition. inhibition, % at 1 µM. P9WQA3. purified M. tuberculosis FBA, fluorescence read-out. 360,000 compounds, 2.3% hits; in the data active = inhibition above about 27%
RecA intein inh – blocks M. tuberculosis RecA intein splicing | inhibition, % (test concentration not listed) | 290,000 compounds, 0.75% hits | AID 2221 | P9WHJ3 | cell-free RecA intein splicing, fluorescence; in the data active = inhibition above about 30%
Target sequence (P9WHJ3 whole entry, looked up): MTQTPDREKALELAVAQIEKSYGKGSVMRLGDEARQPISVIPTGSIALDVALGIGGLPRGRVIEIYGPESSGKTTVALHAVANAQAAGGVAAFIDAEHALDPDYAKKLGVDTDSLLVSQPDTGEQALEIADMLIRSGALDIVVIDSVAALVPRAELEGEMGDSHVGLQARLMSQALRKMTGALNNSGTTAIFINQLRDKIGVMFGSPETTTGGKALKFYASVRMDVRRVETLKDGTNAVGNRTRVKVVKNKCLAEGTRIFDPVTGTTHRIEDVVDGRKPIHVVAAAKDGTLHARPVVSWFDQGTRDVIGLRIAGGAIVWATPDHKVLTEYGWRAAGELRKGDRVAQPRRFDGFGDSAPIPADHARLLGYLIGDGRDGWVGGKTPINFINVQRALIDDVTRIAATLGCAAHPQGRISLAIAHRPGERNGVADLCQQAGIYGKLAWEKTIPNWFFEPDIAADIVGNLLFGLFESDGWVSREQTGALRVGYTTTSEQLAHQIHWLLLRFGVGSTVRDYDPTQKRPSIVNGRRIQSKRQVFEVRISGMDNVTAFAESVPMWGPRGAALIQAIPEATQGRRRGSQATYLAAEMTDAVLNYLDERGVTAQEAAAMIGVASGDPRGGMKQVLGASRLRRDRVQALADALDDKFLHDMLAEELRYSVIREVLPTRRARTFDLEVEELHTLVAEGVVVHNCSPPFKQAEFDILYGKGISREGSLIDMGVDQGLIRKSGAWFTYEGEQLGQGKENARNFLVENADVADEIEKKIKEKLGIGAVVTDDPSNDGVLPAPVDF
CCHF vOTU inh – CCHFV vOTU protease inhibition. Pep-AMC fluorescence. 370,000 compounds, 0.55% hits. inhibition, % at 11.5 µM
GDH-TPI inh – GDH-TPI coupled enzyme inhibition counter-screen | inhibition, % at 4.8 µM | AID 588335 | GDH-TPI coupled enzyme counterscreen, NADH absorbance | 360,000 compounds, 1.2% hits
Large screens that a line does not name were inactive. Only some compounds are listed: those with a hit (about 4.2% of all), similar ones and a draw of the others. Cut-off read from the data, not from the text of the source, unless noted: active = inhibition above about 30%; inactive = the rest.

CCC(=O)N/C(=N/c1nc(C)cc(C)n1)Nc1ccc(OC)cc1	none
CN1CCN(C(c2ccccn2)c2cc(Cl)c3cccnc3c2O)CC1 (centres undefined)	none
CCOc1cc(S(=O)(=O)NCc2ccc(OC)cc2)c(OCC)cc1-n1cnnn1	none
CC1=CC(c2ccccc2)n2nc(N3C(=O)C4CC=CCC4C3=O)nc2N1 (centres undefined)	FBA Mtb inh 175
Cc1[nH]n(-c2ccccc2)c(=O)c1C(=O)c1cccc(F)c1	none
CN1C=C/C(=C\c2cc[n+](C)c3ccccc23)c2ccccc21	RecA intein inh 71
O=C(N/N=C/c1cc(Br)c(O)c(Br)c1O)c1ccc2c(c1)OCCO2	GDH-TPI inh 31.4
CCOC(=O)c1cc2c(ccn2C)n1Cc1ccc(Cl)cc1	none (no result: RecA intein inh)
COc1cc(C(=O)Nc2ccc(-c3nc4cc(C)ccc4o3)c(O)c2)cc(OC)c1OC	GDH-TPI inh 34.3
CC1CCN(C(=O)c2ccc(N3CCOCC3)c([N+](=O)[O-])c2)CC1	none (no result: RecA intein inh)
C=C(C)C1Cc2cc3ccc(=O)oc3cc2O1 (centres undefined)	FBA Mtb inh 185
COc1cccc(/C=N/n2c(N)c(S(=O)(=O)c3cccs3)c3nc4ccccc4nc32)c1	none
COc1ccc2c(Cl)c(C(=O)N/N=C/c3ccc4c(c3)OCO4)sc2c1	GDH-TPI inh 47
O=C(O)c1cccc(-c2ccc(/C=N/Nc3ccc([N+](=O)[O-])cc3)o2)c1	GDH-TPI inh 33
Clc1ccc(C2=CC(c3ccco3)n3ncnc3N2)cc1 (centres undefined)	FBA Mtb inh 38
Cc1ccc(N=C2NC(=O)CC(C(=O)Nc3ccc4c(c3)OCO4)S2)cc1 (centres undefined)	none
O=C(Cn1cc(COc2c(F)c(F)c(Br)c(F)c2F)nn1)c1ccc(O)cc1	GDH-TPI inh 31.1 (no result: RecA intein inh)
O=[N+]([O-])c1ccc(Sc2cc[n+]([O-])c3ccccc23)c([N+](=O)[O-])c1	none
Cc1ccccc1/C=N/Nc1nc2ccccc2[nH]1	FBA Mtb inh 189.3
COC(=O)[C@]12C[C@H](CC(=O)N3CCN(C(=O)C4CC4)CC3)C(=O)N(CCC3=CCCCC3)C1=C[C@H](C1CCCC1)O[C@@H]2C	none (no result: FBA Mtb inh, RecA intein inh, GDH-TPI inh)
CC(Oc1cc2oc(=O)c3c(c2cc1Cl)CCCC3)C(=O)NCc1ccccn1 (centres undefined)	none
CCCCOc1ccc(/C=N/Nc2cc(N3CCOCC3)nc(C)n2)cc1	none
CC(=O)c1ccccc1NC(=O)C1CCCN(C(=O)c2ccc(Cl)cc2)C1 (centres undefined)	none (no result: RecA intein inh)
CCCCn1c(O)c(/C=N/NC(=O)c2ccncc2)c(=O)[nH]c1=O	GDH-TPI inh 46.2
COCCCn1c(C(=O)NCCN2CCOCC2)cc2c(=O)n3ccccc3nc21	FBA Mtb inh active
Cc1ccc2[nH]c3c(N4CCc5ccccc5C4)ncnc3c2c1	none
CN1CCc2c(sc3nc(SCC(=O)N4CCCCC4)n(-c4ccccc4)c(=O)c23)C1	GDH-TPI inh 39
COC(=O)[C@]12C[C@H](CC(=O)N3CCOCC3)C(=O)N(Cc3ccco3)C1=C[C@H](COCc1ccccc1)O[C@@H]2C	none (no result: FBA Mtb inh, RecA intein inh, GDH-TPI inh)
O=C(c1ccco1)N1CCN(Cc2cc(=O)oc3cc(O)ccc23)CC1	FBA Mtb inh active (no result: RecA intein inh)
Cc1nc(NC(=O)/C=C/c2ccco2)sc1C	GDH-TPI inh 32
Cc1ccc(-c2c(C(=O)N/N=C/c3sccc3C)nnn2-c2nonc2N)cc1	none
Cc1ccc(S(=O)(=O)Nc2c(Cl)c(Cl)c(O)c3ccccc23)cc1	none (no result: FBA Mtb inh, CCHF vOTU inh, GDH-TPI inh)
Cc1cc(C)cc(NC(=O)COc2ccc3c(C)c(Cc4ccccc4)c(=O)oc3c2)c1	none (no result: FBA Mtb inh, CCHF vOTU inh, GDH-TPI inh)
CC[n+]1c(/C=C2\C=C(C)CC(C)(C)C2)sc2ccccc21	RecA intein inh 46.6
Cc1c(Cl)c(=O)oc2cc(OCC(=O)N3CCCC(C)C3)ccc12 (centres undefined)	FBA Mtb inh active (no result: RecA intein inh)
Cc1ccc(/C=N/Nc2nc(Cl)c(Cl)cc2Cl)s1	GDH-TPI inh 31.2
CCn1c(SCC(=O)NCCc2ccccc2)nc2sc3c(c2c1=O)CCN(C)C3	GDH-TPI inh 35
Cc1ccc(-c2nnc(-c3cccc4ccccc34)o2)cc1	none (no result: RecA intein inh)
O=C(Nc1ccc(O)cc1)/C(=C\C=C\c1ccccc1)NC(=O)c1ccccc1	GDH-TPI inh 74
CSc1nc(N)nc2c1ncn2CC(=O)NCCCN1CCCC1=O	none (no result: RecA intein inh)
Cn1cc(C(=O)N/N=C/c2cccs2)c2ccccc21	GDH-TPI inh 43
CCC(NC(=O)COc1cc2c(c3oc(=O)c(C)c(C)c13)CCC(C)(C)O2)C(=O)O (centres undefined)	FBA Mtb inh active
CC(C)C[C@H]1COc2cccc(F)c2S(=O)(=O)N1Cc1cn(Cc2ccc(Cl)cc2)nn1	none (no result: FBA Mtb inh, RecA intein inh, GDH-TPI inh)
COC(=O)c1cccc(N2C(=O)C[C@](Sc3ccc(OC)cc3)(C(=O)N3CCOCC3)[C@H]2c2ccc(OC)cc2)c1	none (no result: FBA Mtb inh, RecA intein inh, GDH-TPI inh)
COC(=O)c1cccc(Cn2c(Cl)c(/C=N/Nc3ccccc3C)sc2=O)c1	none
O=C(O)c1ccc(N/N=C/c2ccc(-c3cccc(Cl)c3)o2)cc1	GDH-TPI inh 46
Oc1ccc(Cl)cc1CN1CCN(Cc2ccccc2)CC1	GDH-TPI inh 63
CCOCCCn1c(=N)c(C(=O)NCCN2CCOCC2)cc2c(=O)n3cccc(C)c3nc21	FBA Mtb inh 185 (no result: RecA intein inh)
CCCCCn1nnnc1C1c2ccccc2OCC(=O)N1Cc1ccco1 (centres undefined)	none (no result: FBA Mtb inh, RecA intein inh, GDH-TPI inh)
COc1ccc(-c2nc3ccc(Br)cn3c2Cc2ccsc2)cc1OC	none (no result: RecA intein inh, GDH-TPI inh)
Oc1ccc(/C=N/NC(=S)N/N=C/c2ccc(O)cc2)cc1	GDH-TPI inh 75
O=C1NC(=O)C(=CC=Cc2ccccc2)S1	GDH-TPI inh 38 (no result: RecA intein inh)
CCCCN(C)Cc1c(O)ccc2c(=O)c(-c3ccccc3OC)coc12	FBA Mtb inh 162.9, GDH-TPI inh 41.4
CN(C)/C=N/c1ncc(C(=O)c2ccccc2)s1	GDH-TPI inh 32.5
CN(C)/C=C/C(=O)c1ccc(Cl)c([N+](=O)[O-])c1	GDH-TPI inh 31
COc1cccc(-c2c(C(=O)N/N=C/c3ccco3)nnn2-c2nonc2N)c1	GDH-TPI inh 33.0
COc1cccc(-c2nnc(-c3ccc(C)o3)o2)c1	FBA Mtb inh 179
Cc1cc2cc(CCNS(C)(=O)=O)c(=O)[nH]c2cc1C	none
COc1ccc(C2C=C(c3ccccc3)Nc3ncnn32)cc1 (centres undefined)	FBA Mtb inh 118
CCOc1ccc(C(=O)N/N=C(\c2ccccc2)c2ccccn2)cc1	GDH-TPI inh 32
O=C(NCc1ccccc1)OCCN1C(=O)CCC12CCC(c1ccc(Cl)cc1)CC2 (centres undefined)	none (no result: FBA Mtb inh, RecA intein inh, GDH-TPI inh)
O=C(NNC(=O)c1ccc(Br)s1)c1csc(N2CCOCC2)n1	none (no result: RecA intein inh)
CC1=N/C(=C\c2ccc([N+](=O)[O-])cc2)C(=O)N1c1ccc(Br)c(C)c1	GDH-TPI inh 39
COC(=O)c1c(NC(=O)CN2CCC3(O)CCCCC3C2c2ccc(OC)cc2OC)sc(C)c1C (centres undefined)	none
Cc1ccc(/C=N\Nc2cn[nH]c(=O)c2Cl)cc1	GDH-TPI inh 48.0
O=C(O)c1ccc(-c2ccc(/C=N/Nc3ccc([N+](=O)[O-])cc3)o2)cc1	GDH-TPI inh 52
NC1=NC(=O)/C(=C\c2cccnc2)S1	none
CC1(c2nnnn2-c2ccc3ccccc3c2)CSCC(=O)N1C1CC1 (centres undefined)	none (no result: FBA Mtb inh, RecA intein inh, GDH-TPI inh)
CCn1c(N)c(C(=O)N2CCOCC2)sc1=S	GDH-TPI inh 30.7
